Experimental data reported in PubChem BioAssay (NCI).
Compounds without any hit were thinned out: in the full panel of roughly 83,000, 20% have a hit.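 48-hour exposure, single concentration, 96-well plates; percent growth endpoint where 0 means no net growth. Active: below 10.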 Activity calls are given as the source filed them.

These compounds were tested on HOP-62 NSCLC (assay: NCI-60 one-dose screen, 48 h (100 = growth as untreated, 0 = no growth, -100 = all killed)). Conditions: 10 µM unless noted.
With `CCOC(=O)c1cc(C(=O)c2cc(OC)cc(OC)c2)n2ncccc12` the growth was 30.7% (inactive).
In the case of `CO[C@H]1/C=C/O[C@@]2(C)Oc3c(C)c(O)c4c(O)c(c5c(nc6cc(C)ccn65)c4c3C2=O)NC(=O)/C(C)=C\C=C\[C@H](C)[C@H](O)[C@@H](C)C(O)[C@@H](C)[C@H](OC(C)=O)[C@@H]1C` (stereo partly drawn), the growth is reported as 3.22% (active).
For `CN1CCN(Cn2nc(-c3cc(Cl)cc(Cl)c3Cl)oc2=S)CC1`, the growth was 93.9% (inactive).
In the case of `COC1=C(OC)C(=O)C(CCCCCCCCCCO)=C(C)C1=O`, the growth is reported as 86.4% (inactive).
`COCCn1cc(-c2nc(-c3cc4cccnc4n3C)cs2)c2cc(OC)ccc21` was tested, and the growth was 47.2% (inactive).
With `O=C(/C=C/c1ccc(Cl)cc1)c1ccc(-n2cc(CN3CCN(c4cc5c(cc4F)c(=O)c(C(=O)O)cn5C4CC4)CC3)nn2)cc1` the growth was 85.5% (inactive).
`Cc1ccc(S(=O)(=O)c2nc(-c3ccccc3)oc2S(C)=O)cc1` (stereo not drawn) was tested, and the growth was 78.5% (inactive).
With `CNC(=O)c1cc(Oc2ccc3nc(NC(=O)Nc4ccc(F)cc4F)sc3c2)ccn1` the growth was 60.7% (inactive).
For `CCCCN(CCC#N)C(N)=O`, the growth was 105% (inactive).
For `COc1cccc(/C=C2\CCc3ccccc3C2=O)c1`, the growth was 88.4% (inactive).
For `C#Cc1c(I)n(C2OC(CO[Si](C)(C)C(C)(C)C)C3OC(C)(C)OC32)c(=O)[nH]c1=O` (stereo not drawn), the growth was 97% (inactive).
`COc1cc(/C=C2\C(=O)N(CCOc3cc(O)c4c(=O)cc(-c5ccccc5)oc4c3)c3ccccc32)cc(OC)c1O` was tested, and the growth was 68.7% (inactive).
For `O=C1c2ccccc2-c2c1c1ccncc1c(=O)n2CCCn1ccnc1`, the growth was 39.9% (inactive).
